# In PubChem BioAssay (NCATS):
# Inconclusive results are not listed. Where a call stands in place of a potency, no number is given. Active and inactive are the calls of the source. Unless noted, calls follow the shape of the full dose curve.
# Columns and labels:
# [1] = qHTS assay for small molecule antagonists of peroxisome proliferator-activated receptor delta signaling (AID 588535; active = well fitted inhibition curve with a large enough effect in the signal ratio, with a control signal flat, not every such curve was filed as active; the % refers to the signal ratio;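 as to max response: cells co-treated with a PPAR-delta agonist as stimulator during compound exposure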); conditions: HEK293T PPARd-UAS-bla, beta-lactamase FRET ratio, 18 h; 460 nm channel
# Summary of the method: (§1)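 Cell-based beta-lactamase assay in antagonist mode: 4000 HEK293T PPAR-delta-UAS-bla cells per well, 5 hr preincubation then 18 hr compound incubation at 37 C. IC50 obtained by Hill equation fitting.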
# [2] = target: Peroxisome proliferator-activated receptor delta (Homo sapiens) (UniProt Q03181); experiment: as above; conditions: HEK293T PPARd-UAS-bla, beta-lactamase FRET ratio, 18 h; series mostly up to 76.7 µM
# Chain of Peroxisome proliferator-activated receptor delta (Homo sapiens) (Q03181 whole entry, looked up): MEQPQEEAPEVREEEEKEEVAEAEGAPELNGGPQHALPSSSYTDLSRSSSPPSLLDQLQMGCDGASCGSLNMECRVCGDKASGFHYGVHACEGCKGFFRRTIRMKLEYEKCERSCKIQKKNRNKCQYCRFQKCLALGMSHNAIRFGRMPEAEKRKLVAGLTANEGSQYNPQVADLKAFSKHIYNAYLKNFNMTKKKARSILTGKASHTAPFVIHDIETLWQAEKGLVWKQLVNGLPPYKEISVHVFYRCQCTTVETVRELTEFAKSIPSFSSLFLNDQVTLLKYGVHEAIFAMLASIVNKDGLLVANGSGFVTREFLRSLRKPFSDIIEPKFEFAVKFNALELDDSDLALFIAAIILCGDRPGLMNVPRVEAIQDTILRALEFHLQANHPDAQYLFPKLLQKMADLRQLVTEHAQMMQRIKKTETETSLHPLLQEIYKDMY
# Summary of the method: as §1
# [3] = target: Peroxisome proliferator-activated receptor gamma (Homo sapiens) (UniProt P37231); experiment: qHTS assay for small molecule agonists of peroxisome proliferator-activated receptor gamma signaling (AID 588536; active = well fitted curve in the direction sought with a large enough effect in the signal ratio, with a control signal flat, not every such curve was filed as active; the % refers to the signal ratio); conditions: HEK293 PPARg-UAS-bla, beta-lactamase ratio, 16 h; series mostly up to 76.7 µM
# Chain of Peroxisome proliferator-activated receptor gamma (Homo sapiens) (P37231 whole entry, looked up): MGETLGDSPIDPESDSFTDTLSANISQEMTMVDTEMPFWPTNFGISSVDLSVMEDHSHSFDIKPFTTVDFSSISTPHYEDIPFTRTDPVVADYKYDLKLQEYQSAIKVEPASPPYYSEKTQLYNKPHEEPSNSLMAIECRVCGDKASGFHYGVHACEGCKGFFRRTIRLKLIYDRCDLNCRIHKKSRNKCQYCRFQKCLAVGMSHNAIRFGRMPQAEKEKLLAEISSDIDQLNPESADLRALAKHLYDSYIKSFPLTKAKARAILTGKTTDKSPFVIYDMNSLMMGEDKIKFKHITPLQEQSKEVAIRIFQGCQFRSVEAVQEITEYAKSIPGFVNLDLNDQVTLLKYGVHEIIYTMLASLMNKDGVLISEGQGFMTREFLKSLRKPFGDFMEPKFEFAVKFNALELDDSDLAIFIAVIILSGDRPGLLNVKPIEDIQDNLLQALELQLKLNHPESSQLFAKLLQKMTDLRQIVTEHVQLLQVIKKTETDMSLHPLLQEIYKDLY
# Summary of the method: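 Test agents, titrated, stimulated HEK293 UAS-bla cells overnight (16 h, 37 C). Substrate CCF4 was then added for two hours at room temperature before fluorescence reading.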
# [4] = target: Glucocorticoid receptor (Homo sapiens) (UniProt P04150); experiment: qHTS assay for small molecule antagonists of glucocorticoid receptor signaling (AID 588533; active = well fitted inhibition curve with a large enough effect in the signal ratio, with a control signal flat, not every such curve was filed as active; the % refers to the signal ratio;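 also: cells stimulated with 2 nM dexamethasone as agonist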); conditions: HeLa MMTV-bla, GRE beta-lactamase ratio, antagonist mode, 18 h; series mostly up to 76.8 µM
# Chain of Glucocorticoid receptor (Homo sapiens) (P04150 whole entry, looked up): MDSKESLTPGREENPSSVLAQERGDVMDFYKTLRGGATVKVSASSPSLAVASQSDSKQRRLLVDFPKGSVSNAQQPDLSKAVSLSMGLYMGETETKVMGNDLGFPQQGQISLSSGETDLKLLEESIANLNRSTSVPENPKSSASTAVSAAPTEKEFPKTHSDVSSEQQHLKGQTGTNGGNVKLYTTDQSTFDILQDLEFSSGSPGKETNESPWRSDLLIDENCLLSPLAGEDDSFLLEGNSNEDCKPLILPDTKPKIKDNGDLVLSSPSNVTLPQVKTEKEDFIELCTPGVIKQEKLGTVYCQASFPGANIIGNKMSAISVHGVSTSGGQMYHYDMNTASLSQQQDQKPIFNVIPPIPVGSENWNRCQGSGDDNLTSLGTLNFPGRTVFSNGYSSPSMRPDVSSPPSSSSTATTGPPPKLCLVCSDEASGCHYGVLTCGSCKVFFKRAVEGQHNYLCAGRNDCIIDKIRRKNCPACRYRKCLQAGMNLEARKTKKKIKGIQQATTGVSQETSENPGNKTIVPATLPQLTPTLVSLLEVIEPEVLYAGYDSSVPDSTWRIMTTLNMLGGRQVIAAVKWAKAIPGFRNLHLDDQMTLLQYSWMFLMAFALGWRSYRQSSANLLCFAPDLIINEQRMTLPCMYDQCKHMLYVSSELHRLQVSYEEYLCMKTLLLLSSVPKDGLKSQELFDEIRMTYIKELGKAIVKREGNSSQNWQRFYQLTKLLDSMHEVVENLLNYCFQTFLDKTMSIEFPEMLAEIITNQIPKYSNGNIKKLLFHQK
# Summary of the method: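 Antagonist-mode qHTS: compound titrations added to GRE-bla HeLa cells, then dexamethasone 2 nM final; 18 h, 37 C. CCF4 FRET fluorescence normalized to dexamethasone and DMSO; IC50 from Hill fit.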
# [5] = qHTS assay for small molecule agonists of the antioxidant response element (ARE) signaling pathway (AID 651741; active = well fitted activation curve with a large enough effect in the signal ratio; the % refers to the signal ratio); conditions: HepG2 ARE-bla reporter, beta-lactamase FRET ratio, 16 h; series mostly up to 96 µM
# Summary of the method: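 Seeding 2,000 ARE-bla HepG2 cells per well preceded a 5 h incubation at 37 C/5% CO2 and a 16 h compound exposure at 37 C. Beta-lactamase reporter activity was then quantified by fluorescence after 2 h with LiveBLAzer B/G FRET substrate.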
# [6] = qHTS assay for small molecule activators of the nuclear factor-kappa B (NF-kB) signaling pathway (AID 651749; active = well fitted activation curve with a large enough effect in the signal ratio; the % refers to the signal ratio); conditions: NF-kB-bla ME-180 cells, beta-lactamase FRET ratio, 16 h; activation: stronger effect = higher value
# Summary of the method: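 Stably transfected ME-180 line; NF-kB response element upstream of beta-lactamase. Treatment: compound or DMSO, 16 hr. Detection: fluorescent FRET substrate.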
# [7] = qHTS assay for small molecule activators of the human pregnane X receptor (PXR) signaling pathway (AID 720659; call rule not given here); conditions: DPX-2 HepG2 CYP3A4-luciferase, 24 h; series mostly up to 92.3 µM
# [8] = target: Bile acid receptor (Homo sapiens) (UniProt Q96RI1); experiment: qHTS assay for small molecule antagonists of farnesoid X receptor signaling (AID 588526); conditions: HEK293T FXR-UAS-bla, beta-lactamase ratio, antagonist mode; series mostly up to 76.7 µM
# Chain of Bile acid receptor (Homo sapiens) (Q96RI1 whole entry, looked up): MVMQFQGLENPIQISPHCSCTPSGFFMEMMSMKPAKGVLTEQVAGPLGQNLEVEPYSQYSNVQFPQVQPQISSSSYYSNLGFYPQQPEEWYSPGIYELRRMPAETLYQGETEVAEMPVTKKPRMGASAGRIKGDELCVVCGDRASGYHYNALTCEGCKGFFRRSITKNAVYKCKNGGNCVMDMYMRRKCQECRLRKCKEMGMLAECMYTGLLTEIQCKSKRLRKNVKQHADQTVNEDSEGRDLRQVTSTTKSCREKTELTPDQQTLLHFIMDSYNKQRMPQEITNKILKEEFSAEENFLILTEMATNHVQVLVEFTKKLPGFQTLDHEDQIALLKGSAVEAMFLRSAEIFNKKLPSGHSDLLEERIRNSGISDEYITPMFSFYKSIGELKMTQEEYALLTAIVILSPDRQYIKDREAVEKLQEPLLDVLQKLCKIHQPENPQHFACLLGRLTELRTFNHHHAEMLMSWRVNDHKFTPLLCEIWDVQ
# Summary of the method: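 Beta-lactamase reporter antagonist mode: HEK293T FXR-UAS-bla cells, titrated compound, CDCA stimulation, 16 h 37 C, CCF4 dye 2 h RT. Data normalized to CDCA 50 uM and DMSO; Hill-fit IC50.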
# [9] = target: Bile acid receptor (Homo sapiens) (UniProt Q96RI1); experiment: qHTS assay for small molecule agonists of farnesoid X receptor signaling (AID 588527); conditions: HEK293T FXR-UAS-bla, beta-lactamase ratio, 16 h; activation: stronger effect = higher value
# Summary of the method: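 Read-out: beta-lactamase reporter fluorescence with CCF4 substrate in GeneBLAzer FXR-UAS-bla HEK293T cells, after 16 h compound exposure at 37 C. Response scaled between DMSO basal (0%) and chenodeoxycholic acid at 100 uM (100%).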
# [10] = target: Peroxisome proliferator-activated receptor gamma (Homo sapiens) (UniProt P37231); experiment: qHTS assay for small molecule antagonists of peroxisome proliferator-activated receptor gamma signaling (AID 588537; active = well fitted inhibition curve with a large enough effect in the signal ratio, with a control signal flat, not every such curve was filed as active; the % refers to the signal ratio;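 also: reporter cells co-stimulated with 50 nM rosiglitazone agonist during compound treatment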); conditions: HEK293 PPARg-UAS-bla, beta-lactamase ratio, antagonist mode; series mostly up to 76.8 µM
# Summary of the method: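 Inhibitors of agonist-stimulated UAS-bla reporter activity were sought in HEK293 cells; rosiglitazone (50 nM) defined full signal and DMSO baseline. Curves fitted to Hill model gave IC50 and efficacy.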
# [11] = target: Androgen receptor (Homo sapiens) (UniProt P10275); experiment: qHTS assay for small molecule agonists of androgen receptor signaling (AID 588515; active = well fitted curve in the direction sought with a large enough effect in the signal ratio, with a control signal flat; the % refers to the signal ratio); conditions: AR-UAS-bla HEK293, beta-lactamase ratio, agonist 16 h; stronger effect = higher value
# Chain of Androgen receptor (Homo sapiens) (P10275 whole entry, looked up): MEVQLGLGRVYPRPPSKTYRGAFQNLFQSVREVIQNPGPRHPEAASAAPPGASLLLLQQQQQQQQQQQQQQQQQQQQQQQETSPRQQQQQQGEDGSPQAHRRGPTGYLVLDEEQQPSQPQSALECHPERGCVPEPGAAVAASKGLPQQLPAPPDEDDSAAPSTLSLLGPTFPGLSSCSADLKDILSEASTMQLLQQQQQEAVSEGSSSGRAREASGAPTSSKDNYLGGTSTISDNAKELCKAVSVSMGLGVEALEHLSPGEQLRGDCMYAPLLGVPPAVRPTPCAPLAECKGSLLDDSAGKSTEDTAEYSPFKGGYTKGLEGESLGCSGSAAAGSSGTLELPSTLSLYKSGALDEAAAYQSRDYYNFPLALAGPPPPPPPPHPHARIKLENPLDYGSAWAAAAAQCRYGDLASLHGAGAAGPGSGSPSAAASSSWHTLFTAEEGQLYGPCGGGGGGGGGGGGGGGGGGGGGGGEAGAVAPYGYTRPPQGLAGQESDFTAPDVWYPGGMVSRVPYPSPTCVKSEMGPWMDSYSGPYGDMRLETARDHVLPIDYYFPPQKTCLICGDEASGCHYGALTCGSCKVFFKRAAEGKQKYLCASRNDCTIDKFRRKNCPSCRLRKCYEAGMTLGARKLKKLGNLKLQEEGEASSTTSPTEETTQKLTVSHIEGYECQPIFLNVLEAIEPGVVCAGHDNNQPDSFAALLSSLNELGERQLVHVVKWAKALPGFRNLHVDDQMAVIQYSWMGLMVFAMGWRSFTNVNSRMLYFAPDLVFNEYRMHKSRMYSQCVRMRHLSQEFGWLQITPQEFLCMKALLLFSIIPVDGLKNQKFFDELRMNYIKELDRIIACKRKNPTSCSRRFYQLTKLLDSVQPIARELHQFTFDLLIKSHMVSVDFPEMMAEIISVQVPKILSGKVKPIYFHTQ
# Summary of the method: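 EC50 and efficacy came from Hill fits of titrations (up to 92 uM) normalized to 30 nM R1881 as 100% and DMSO as 0%. Compound exposure was 16 h at 37 C on AR-UAS-bla HEK293 cells, with a 405/460/530 nm CCF4 fluorescence read.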
# [12] = target: Androgen receptor (Homo sapiens) (UniProt P10275); experiment: qHTS assay for small molecule antagonists of androgen receptor signaling (AID 588516; active = well fitted curve in the direction sought with a large enough effect in the signal ratio, with a control signal flat, not every such curve was filed as active; the % refers to the signal ratio); conditions: AR-UAS-bla HEK293, beta-lactamase ratio, antagonist mode, 16 h; series mostly up to 76.8 µM
# Summary of the method: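 Cells were plated and incubated 5 h, compounds added in titration, then R1881 (10 nM final) as agonist. After 16 h at 37 C, CCF4 substrate was loaded for 2 h at room temperature and fluorescence measured.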
Structure (SMILES),max response [1],Potency [2],Potency [3],Potency [4],Potency [5],activation [6],outcome [7],Potency [8],activation [9],Potency [10],activation [11],Potency [12]
Clc1ccccc1-c1nnc(-c2ccccc2Cl)nn1,-44.7%,inactive,inactive,–,–,–,–,–,–,–,–,–
O=Cc1cccc(Oc2ccccc2)c1,10.7%,inactive,–,inactive,inactive,-0.909% (inactive),inactive,–,–,–,–,–
CCSCc1ccccc1OC(=O)NC,–,–,inactive,inactive,–,–,–,inactive,3.09% (inactive),inactive,–,–
CC1=C(C(=O)Nc2ccccc2)SCCO1,–,–,inactive,inactive,inactive,–,–,inactive,-5.36% (inactive),inactive,-8.15% (inactive),inactive
CCOc1ccc(C(C)(C)COCc2cccc(Oc3ccccc3)c2)cc1,-0.606%,inactive,inactive,inactive,inactive,2.46% (inactive),–,–,4.53% (inactive),inactive,–,–
